High-throughput results as filed in PubChem.
The list is not random: actives were taken first. Their share in the collection is about 10%.
Luciferase inh = inhibitors of firefly (Photinus pyralis) luciferase | P08659 | purified P. pyralis luciferase, luminescence, biochemical | Potency, µM (series often up to 115 µM), actives largely listed as inhibitors | 76,000 compounds, 2.5% hits | AID 1347043; note: nearly all actives have a fitted effect of over 65% in size
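Inhibitors were tested against purified firefly luciferase in a biochemical, low-substrate format (both substrates at 10uM) and luminescence measured with a CCD imager.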
HEK cytotox = kills HEK 293 cells; 94,000 compounds, 6.6% hits; HEK 293 viability, ATP luminescence (CellTiter-Glo), 48-72 h; Potency, µM (series often up to 115 µM), most hits filed as inhibitors; AID 1345083; note: nearly all actives have a fitted effect of over 60% in size
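HEK 293 cells seeded at 250 cells/well were exposed to compound for 48 or 72 hr at 37 degree Celsius. Viability taken as ATP content by CellTiter-Glo luminescence.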
hNpr1 antagonist = blocks ANP-stimulated signaling of human Npr1 receptor; Potency, µM (series often up to 46.3 µM), usual class: inhibitors; P16066; HEK293 hNpr1 GloSensor cGMP, ANP-stimulated luminescence; 76,000 compounds, 1.6% hits; calls by dose curve; note: nearly all actives have a fitted effect of over 60% in size
Target sequence (P16066 whole entry, looked up): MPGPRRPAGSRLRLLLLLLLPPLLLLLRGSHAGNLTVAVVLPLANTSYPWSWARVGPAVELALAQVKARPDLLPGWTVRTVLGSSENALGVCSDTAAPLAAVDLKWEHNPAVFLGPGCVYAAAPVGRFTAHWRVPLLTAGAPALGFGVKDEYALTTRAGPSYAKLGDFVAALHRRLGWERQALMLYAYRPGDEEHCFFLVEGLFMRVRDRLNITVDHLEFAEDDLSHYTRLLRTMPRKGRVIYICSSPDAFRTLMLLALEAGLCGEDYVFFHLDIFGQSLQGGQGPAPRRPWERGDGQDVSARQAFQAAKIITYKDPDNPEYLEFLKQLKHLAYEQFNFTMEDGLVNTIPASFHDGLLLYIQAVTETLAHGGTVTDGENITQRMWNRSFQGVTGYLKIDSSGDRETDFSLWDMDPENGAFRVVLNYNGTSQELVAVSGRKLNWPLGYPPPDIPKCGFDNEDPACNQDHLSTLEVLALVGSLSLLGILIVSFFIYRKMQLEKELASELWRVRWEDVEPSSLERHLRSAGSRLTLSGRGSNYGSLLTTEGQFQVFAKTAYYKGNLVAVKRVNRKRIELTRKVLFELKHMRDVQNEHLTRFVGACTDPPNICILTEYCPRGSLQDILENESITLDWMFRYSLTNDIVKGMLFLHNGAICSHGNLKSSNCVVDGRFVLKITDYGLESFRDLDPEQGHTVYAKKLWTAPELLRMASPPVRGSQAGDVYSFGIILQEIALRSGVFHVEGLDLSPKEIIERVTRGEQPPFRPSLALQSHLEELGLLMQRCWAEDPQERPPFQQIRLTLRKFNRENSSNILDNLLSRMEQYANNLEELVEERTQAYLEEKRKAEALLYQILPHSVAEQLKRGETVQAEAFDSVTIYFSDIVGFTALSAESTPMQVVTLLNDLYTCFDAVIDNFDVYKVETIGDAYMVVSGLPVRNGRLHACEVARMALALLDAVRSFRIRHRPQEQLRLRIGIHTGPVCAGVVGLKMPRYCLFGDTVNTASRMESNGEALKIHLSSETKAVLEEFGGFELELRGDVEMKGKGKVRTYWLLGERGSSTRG
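HEK293 cells stably expressing human Npr1 and cGMP GloSensor pGS-40F, loaded 2 h with 2% GloSensor reagent, given compound 30 min at room temperature. Luminescence read before and 20 min after 0.1 nM hNppA.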
GPT2 inh = blocks human glutamate pyruvate transaminase 2; Recombinant GPT2, coupled pyruvate oxidase/HRP Amplex Red fluorescence; 100,000 compounds, 0.25% hits; Potency, µM (top dose mostly 57.7 µM), most hits filed as inhibitors; note: nearly all actives have a fitted effect of over 60% in size
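Inhibition is scored from Amplex Red fluorescence generated when pyruvate oxidase and HRP act on pyruvate released by GPT2. Reactions contain 10ng/uL enzyme, 250uM a-KG and 2mM L-alanine and run 30 min at room temperature.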
NIH3T3 tox = NIH 3T3 cell cytotoxicity | AID 1345082 | NIH 3T3 viability, CellTiter-Glo ATP luminescence, 48-72 h | 94,000 compounds, 4.3% hits | Potency, µM (doses to about 96.7 µM), actives largely listed as inhibitors; note: nearly all actives have a fitted effect of over 55% in size
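First NIH 3T3 cells are plated at 400 cells/well; next compound is pinned in; then plates incubate 48 or 72 hr at 37 °C; finally CellTiter-Glo is added and luminescence read after 10 min.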
A number is an active result; 0 = inactive; ? = inconclusive; - = not tested or not shown. Unless noted, calls come from the whole dose curve; as a rule, active = well fitted curve in the direction sought with a large enough effect; inconclusive = small, poorly fitted or top-dose-only effect, or another doubt; inactive = no such curve, though single readings can be large; an effect the other way counts as inactive or inconclusive.

SMILES	Luciferase inh	HEK cytotox	hNpr1 antagonist	GPT2 inh	NIH3T3 tox
CCC1=C(C(=O)OC)C(c2cccc(F)c2)N2C(CC(=O)NCC3CCCO3)=CSC2=N1 (centres undefined)	0	0	0	0	0
O=C(NCc1cccnc1)c1cc(CN2CCC(Cc3ccccc3)CC2)on1	0	0	0	0	31.6µM
COc1ccc(CN(C(=O)c2ccco2)c2ccc(CC(=O)NCCc3ccccc3)cc2)cc1	0	?	0	0	?
O=C(Nc1ccccc1)Nc1cccc(-c2nnc3n2CCCC3)c1	0	0	0	0	0
O=C1Nc2ccccc2CC12CCCCN2Cc1ccc(F)cc1 (centres undefined)	0	79.4µM	0	0	?
COc1ccc(-c2ccnc3nc(-c4cccs4)nn23)c(F)c1	0	0	0	0	0
Cc1ccc(-c2cc(C(=O)NCc3ccc4c(c3)OCO4)c3cnn(C)c3n2)c(C)c1	-	?	-	0	?
COc1ccccc1Nc1ncc2c(n1)CN(C(=O)c1cccc(O)c1)CCN2	0	100µM	0	0	0
COc1ccc(-c2ccc(CN)cc2)cc1	-	?	-	0	?
Cc1nn(-c2ccccc2)c2c1C(C)N(C1CCN(C(=O)Cc3ccc(F)cc3)CC1)C2=O (centres undefined)	-	50µM	-	-	?
CCn1ccnc1CN1CCCC1C(=O)Nc1ccc(-c2cccc(F)c2)cc1 (centres undefined)	0	35µM	0	0	?
C=CCNC(=O)[C@@H]1Cc2cn(Cc3cc(C)on3)c3cccc(c23)[C@H](CC(C)C)N1	0	71µM	0	0	79µM
COCCOCc1nc(C2CCCCN2S(=O)(=O)Cc2ccccc2)no1 (centres undefined)	-	0	-	0	0
C=CCN1C[C@@H]2C[C@@H](C(N)=O)N(C(=O)c3ccc(Cl)cc3)c3cccc(c32)C1=O	-	0	-	?	?
CN(CCc1ccccc1)[C@@H]1[C@H](O)[C@H](CO)O[C@@H]1CNC(=O)c1cccc(F)c1	0	0	0	0	0
Cc1ccc(S(=O)(=O)N2CCCC(Cn3c(C4CC4)nc4cccnc43)C2)c(C)c1 (centres undefined)	0	35µM	0	0	?
CC(C)(C)c1nnc2ccc(C(=O)NCCc3ccccc3F)cn12	-	0	-	0	0
CC(=O)c1c(O)cc(O[C@@H]2O[C@H](CO)[C@@H](O)[C@H](O)[C@H]2O)cc1O	-	-	-	0	-
CN(C)c1ccc2ncc(Nc3ccccc3-c3ccccc3)n2n1	?	63µM	0	0	28µM
O=C1CO[C@H]2CCN(Cc3ccccc3Cl)CC[C@@H]2N1CCc1cccnc1	0	?	0	0	100µM
COCc1ccc2c(c1)c(OC(C)(C)C(=O)NCCCN1CCCC1=O)nn2CCC(C)C	0	0	0	0	32µM
Cc1nc2cccnc2n1CC1CCCN(S(=O)(=O)Cc2ccc(Cl)cc2)C1 (centres undefined)	0	32µM	?	0	?
COc1ccc(-c2cc(C[C@H]3CNCC[C@H]3CC(=O)Nc3nccs3)no2)cc1	0	100µM	0	0	79.4µM
COc1ccc(CNC(=O)Cn2cccc2-c2nc(-c3ccccc3)no2)cc1	0	?	0	0	0
COc1ccc2ccc(OCc3nc(C(=O)N(C)CC(C)O)co3)cc2c1 (centres undefined)	0	?	?	0	?
SMILES	Luciferase inh	HEK cytotox	hNpr1 antagonist	GPT2 inh	NIH3T3 tox
COCc1ccc2c(c1)c(OC(C)(C)C(=O)NC1CC1)nn2Cc1ccccc1	0	?	0	0	?
COC1CCC12CCN(Cc1cccc(C#N)c1)CC2 (centres undefined)	0	0	0	0	0
CCc1ccc(C(=O)Nc2cccc(-c3nnc4n3CCCC4)c2)cc1	22µM	?	?	0	?
CCC(O)c1cc2n(n1)CCN(c1nc(-c3ccccc3)nc3c1CCC3)C2 (centres undefined)	0	?	0	0	?
CC1(C)[C@H](Cc2cc(COc3ccccc3)on2)C[C@@H]1NC(=O)COc1ccccc1	0	50µM	?	0	63µM
COc1ccc(-c2cc(-c3c(C)noc3C)c3cncn3c2)cn1	0	?	0	0	50.1µM
O=C(c1ccc(C(F)(F)F)cc1)N1CCC(c2nn(-c3ccccn3)c(=O)[nH]2)CC1	-	0	-	0	0
Cn1nccc1OCc1cn2c(=O)n(C)cc(-c3cccc(OC(F)(F)F)c3)c2n1	0	89µM	0	0	?
c1ccc(-c2ccc3ncc(Nc4cccnc4)n3n2)cc1	0	?	0	?	?
CN(C)c1cc(=O)c2ccnc(-c3ccccc3F)c2o1	0	?	0	0	45µM
Cc1cccc(-c2cccc(CN3CCC(NC(=O)Cc4ccccn4)CC3)c2)c1	-	?	-	0	45µM
COc1ccccc1CC(=O)Nc1cnc(-c2cccc(Cl)c2)nc1	13µM	?	0	0	?
CCN1C(=O)C2(CCN(C(=O)NCCC(C)C)CC2)c2ccccc21	0	0	0	0	0
CN(C)c1ccc2ncc(Nc3cccc(C(F)(F)F)c3)n2n1	0	?	0	0	?
NCc1ccc(-c2cccc(C(F)(F)F)c2)cc1	-	32µM	-	0	32µM
COc1cccc(C(=O)N2CC(Oc3cccc(-c4nc(-c5ccccc5)no4)c3)C2)c1	?	?	0	0	?
CCc1ccc(N2CC(c3noc(-c4sccc4C)n3)CC2=O)cc1 (centres undefined)	0	79µM	0	0	?
Cc1ccc(Nc2ccnc(N3CCC(NC(=O)NC(C)C)CC3)n2)cc1	-	?	-	0	?
COC(=O)c1ccc2nc(C[C@@H]3C[C@@H](C(C)C)[C@H](CNCc4ccccc4F)C=C3C)[nH]c2c1	0	?	0	0	22.4µM
O=C1COc2ccc(-c3cccc(O)c3)nc2CN1CCOc1ccccc1	0	100µM	?	0	?
O=C(c1cccc(Cl)c1)N1CCc2nc(-c3ccccc3)nc(-c3ccc(Cl)cc3)c2C1	0	28µM	0	0	?
CCOC(=O)C(Cc1cccc(N2CCN([S+](=O)([O-])c3c(Cl)cccc3Cl)CC2)c1)OC (centres undefined)	-	20µM	-	-	?
CCn1cnnc1-c1nn(C)c2c1CN(C(=O)CCCC1C(=O)Nc3ccccc31)CC2 (centres undefined)	0	0	0	0	0
CN(Cc1cccc(F)c1)Cc1cccc(C(F)(F)F)c1	-	0	-	0	0
Cc1nc(CN2C[C@H](C(=O)Nc3ccccc3)C[C@@H]2c2ccc(F)cc2)cs1	0	70.8µM	0	0	?
CC1(C(=O)NCc2cccnc2)CCCc2cnc(Nc3ccccc3)nc21 (centres undefined)	0	0	0	0	?
COc1cccc(-c2cn3cc(C(=O)NCC(C)C)nc3s2)c1	-	22µM	-	?	?
COc1ccccc1CNC[C@H]1O[C@H](Cc2cc(CN(C)Cc3ccccc3)on2)CC[C@@H]1O	0	?	0	0	0
